Activity calls are given as the source filed them. The calls were made as follows: active = hit-call score of the fitted dose curve at least 0.9, where 1 is the maximum; inactive = score below 0.9.

Chain of Cellular tumor antigen p53 (Homo sapiens) (P04637 whole entry, looked up): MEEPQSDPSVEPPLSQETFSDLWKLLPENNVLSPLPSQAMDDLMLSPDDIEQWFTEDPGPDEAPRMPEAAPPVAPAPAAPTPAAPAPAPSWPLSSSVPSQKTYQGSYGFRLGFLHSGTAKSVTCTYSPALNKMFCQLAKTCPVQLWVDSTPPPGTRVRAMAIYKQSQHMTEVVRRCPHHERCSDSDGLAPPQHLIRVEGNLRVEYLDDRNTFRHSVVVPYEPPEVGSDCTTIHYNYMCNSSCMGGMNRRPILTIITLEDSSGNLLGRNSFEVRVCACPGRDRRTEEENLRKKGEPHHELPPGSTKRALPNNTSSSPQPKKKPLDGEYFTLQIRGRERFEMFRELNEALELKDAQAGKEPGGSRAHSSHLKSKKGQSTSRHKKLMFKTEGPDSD

One test addresses Cellular tumor antigen p53 (Homo sapiens) (UniProt P04637). In words: ATG_p53_CIS: Attagene CIS-FACTORIAL HepG2 Assay for human p53 Transcription Factor (AID 2282994). The note with it: HepG2 p53 cis-element reporter, Attagene mRNA; actives raise or lower the signal. The method in brief: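 Using HepG2 hepatoma cells carrying cis-acting multiplexed reporters, mRNA induction is detected after a 24 h exposure. Gain- and loss-of-signal responses are fitted relative to DMSO-treated cells.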
`CNC(=O)N(C)c1nnc(C(C)(C)C)s1`: the molecule was classed as inactive.

On to `C=CCOC(=O)C(C)(C)OC(=O)c1cc(-n2c(=O)cc(C(F)(F)F)n(C)c2=O)ccc1Cl`, for which the molecule was classed as inactive.

Turning to `O=P(O)(O)CCCl`, the outcome was inactive.

In the case of `CCN(CC)C(=O)C(C)Oc1cccc2ccccc12` (centres undefined), the outcome was inactive.

On to `Clc1cccc(C(Cl)(Cl)Cl)n1`, for which the outcome was inactive.

Consider `Nc1cnn(-c2ccccc2)c(=O)c1Cl`, for which the call was inactive.

Take `Cn1c(-c2ccccc2)cc(-c2ccccc2)[n+]1C`: the molecule was classed as inactive.

`CC1(C)CON(Cc2ccccc2Cl)C1=O`: the outcome was inactive.

Turning to `OC(c1ccc(Cl)cc1)(c1ccc(Cl)cc1)C(Cl)(Cl)Cl`, the outcome was inactive.

Consider `COC(=O)N(C(=O)N1CO[C@@]2(C(=O)OC)Cc3cc(Cl)ccc3C2=N1)c1ccc(OC(F)(F)F)cc1`, for which the outcome was inactive.

Take `COc1ccc(-c2ccccc2)cc1NNC(=O)OC(C)C`: the molecule was classed as inactive.

For the molecule `CCNP(=S)(OC)O/C(C)=C/C(=O)OC(C)C` (centres undefined), the outcome was inactive.

With `COC(=O)c1c(C(F)F)nc(C(F)(F)F)c(C2=NCCS2)c1CC(C)C`, the call was inactive.

Take `COC(=O)NS(=O)(=O)c1ccc(N)cc1`: the molecule was called inactive.

For the molecule `COP(=O)(OC)O/C(C)=C/C(=O)N(C)C`, the outcome was inactive.

As for `Cc1ccc(N=CN(C)C=Nc2ccc(C)cc2C)c(C)c1`, the result was inactive.

Consider `CCSC(=O)N1CCCCCC1`, for which the molecule was classed as inactive.

Take `COCC(C)N(C(=O)CCl)c1c(C)csc1C` (centres undefined): the molecule was classed as inactive.

Take `CCOC(=O)C(C)OC(=O)c1cc(Oc2ccc(C(F)(F)F)cc2Cl)ccc1[N+](=O)[O-]` (centres undefined): the result was inactive.

Turning to `Cc1cnc(C2=NC(C)(C(C)C)C(=O)N2)c(C(=O)O)c1` (centres undefined), the molecule was classed as inactive.

On to `CNC(=O)Oc1cccc2ccccc12`, for which the call was inactive.

Consider `N#Cc1c(Cl)cccc1Cl`, for which the outcome was inactive.

Turning to `CC1(C)C(C(=O)OC(C#N)c2cccc(Oc3ccccc3)c2)C1(C)C` (centres undefined), the result was inactive.

With `Nc1c(Cl)c(F)nc(OCC(=O)O)c1Cl`, the call was inactive.

Turning to `CCCCC(O)(Cn1cncn1)c1ccc(Cl)cc1Cl` (centres undefined), the result was inactive.

On to `CCC(C)n1c(=O)[nH]c(C)c(Br)c1=O` (centres undefined), for which the result was inactive.

`CN/C(=N\[N+](=O)[O-])NCc1cnc(Cl)s1`: the result was inactive.

As to `Clc1nc(Cl)nc(Nc2ccccc2Cl)n1`, the outcome was inactive.

As for `CN=C=S`, the outcome was inactive.

As to `CC(C)Nc1nc(Cl)nc(NC(C)C)n1`, the outcome was inactive.

As for `O=C1C2CC=CCC2C(=O)N1SC(Cl)(Cl)Cl` (centres undefined), the outcome was inactive.

Consider `CCOc1nc(C(Cl)(Cl)Cl)ns1`, for which the outcome was inactive.

Take `CCN(CC)c1nc(C)cc(OP(=S)(OC)OC)n1`: the outcome was inactive.

Read-out in a further test: not listed separately
In words: BSK_3C_TissueFactor: BioMAP Diversity Plus: 3C Assay for Tissue Factor Biomarker Activity (AID 2282997). The note with it: BioMAP 3C HUVEC, tissue factor biomarker readout; actives raise or lower the signal. A digest of the protocol: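 Dosing of human umbilical vein endothelial cells preceded a 24 h incubation. Tissue Factor was then read by ELISA, with increases and decreases both scored relative to DMSO controls.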
For the molecule `CCNC(=O)NC(=O)C(C#N)=NOC`, the result was inactive.

As to `CNC(=O)N(C)c1nnc(C(C)(C)C)s1`, the outcome was inactive.

For `C=CCOC(=O)C(C)(C)OC(=O)c1cc(-n2c(=O)cc(C(F)(F)F)n(C)c2=O)ccc1Cl`, the outcome was inactive.

In the case of `O=P(O)(O)CCCl`, the outcome was inactive.

As to `CCN(CC)C(=O)C(C)Oc1cccc2ccccc12` (centres undefined), the result was inactive.

Turning to `Clc1cccc(C(Cl)(Cl)Cl)n1`, the result was inactive.

With `Nc1cnn(-c2ccccc2)c(=O)c1Cl`, the result was inactive.

Turning to `Cn1c(-c2ccccc2)cc(-c2ccccc2)[n+]1C`, the result was inactive.

`CC1(C)CON(Cc2ccccc2Cl)C1=O`: the result was inactive.

The term AC50 denotes the concentration giving half of the maximal activity seen. `OC(c1ccc(Cl)cc1)(c1ccc(Cl)cc1)C(Cl)(Cl)Cl`: the AC50 is 25.6 µM (active).

Regarding `COC(=O)N(C(=O)N1CO[C@@]2(C(=O)OC)Cc3cc(Cl)ccc3C2=N1)c1ccc(OC(F)(F)F)cc1`, the result was inactive.

Consider `COc1ccc(-c2ccccc2)cc1NNC(=O)OC(C)C`, for which the result was inactive.

Consider `CCNP(=S)(OC)O/C(C)=C/C(=O)OC(C)C` (centres undefined), for which the result was inactive.

In the case of `COC(=O)c1c(C(F)F)nc(C(F)(F)F)c(C2=NCCS2)c1CC(C)C`, the result was inactive.

Consider `CCOc1cc(C(C)(C)C)ccc1C1COC(c2c(F)cccc2F)=N1` (centres undefined), for which the AC50 is 37 µM (active).

On to `COC(=O)NS(=O)(=O)c1ccc(N)cc1`, for which the result was inactive.

Regarding `COP(=O)(OC)O/C(C)=C/C(=O)N(C)C`, the outcome was inactive.

As for `Cc1ccc(N=CN(C)C=Nc2ccc(C)cc2C)c(C)c1`, the AC50 was 32 µM (active).

In the case of `CCSC(=O)N1CCCCCC1`, the result was inactive.

For `COCC(C)N(C(=O)CCl)c1c(C)csc1C` (centres undefined), the result was inactive.

For `CCOC(=O)C(C)OC(=O)c1cc(Oc2ccc(C(F)(F)F)cc2Cl)ccc1[N+](=O)[O-]` (centres undefined), the result was inactive.

Take `Cc1cnc(C2=NC(C)(C(C)C)C(=O)N2)c(C(=O)O)c1` (centres undefined): the outcome was inactive.

Consider `CNC(=O)Oc1cccc2ccccc12`, for which the outcome was inactive.

For the molecule `N#Cc1c(Cl)cccc1Cl`, the result was inactive.

For `CC1(C)C(C(=O)OC(C#N)c2cccc(Oc3ccccc3)c2)C1(C)C` (centres undefined), the result was inactive.

Take `O=C(O)c1c(Cl)ccc2cc(Cl)cnc12`: the result was inactive.

`Nc1c(Cl)c(F)nc(OCC(=O)O)c1Cl`: the outcome was inactive.

Consider `CCCCC(O)(Cn1cncn1)c1ccc(Cl)cc1Cl` (centres undefined), for which the result was inactive.

For the molecule `CCC(C)n1c(=O)[nH]c(C)c(Br)c1=O` (centres undefined), the result was inactive.

For the molecule `CN/C(=N\[N+](=O)[O-])NCc1cnc(Cl)s1`, the outcome was inactive.

On to `Clc1nc(Cl)nc(Nc2ccccc2Cl)n1`, for which the result was inactive.

For the molecule `CN=C=S`, the outcome was inactive.

Turning to `CC(C)Nc1nc(Cl)nc(NC(C)C)n1`, the result was inactive.

As to `O=C1C2CC=CCC2C(=O)N1SC(Cl)(Cl)Cl` (centres undefined), the result was inactive.

Consider `CCOc1nc(C(Cl)(Cl)Cl)ns1`, for which the outcome was inactive.

On to `CCN(CC)c1nc(C)cc(OP(=S)(OC)OC)n1`, for which the result was inactive.

These data come from PubChem BioAssay (EPA / NIEHS).
